The whole screen tested about 39,000 compounds, of which about 220 (0.56%) showed activity. The list comes from a sample in which actives are over-represented; it also holds similar structures and randomly drawn compounds. A number with no mark means an inactive call.
The compounds below were run on Escherichia coli K-12 BW25113 (assay: relative growth (OD600 normalised to plate interquartile mean) (fraction); higher = less growth inhibition, active = 0.2 or less). Conditions: 50 µM; LB; incubation time: overnight (16-24 h).
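Further: Wild-type cells incubated without shaking, value is the mean of two biological replicates.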

| Compound | relative growth |
| --- | --- |
| COc1ccc(NC(=O)N(C)C[C@@H]2Oc3ccc(NC(=O)Nc4ccc(C(F)(F)F)cc4)cc3C(=O)N([C@@H](C)CO)C[C@H]2C)cc1 | 1.03 |
| CC[C@H]1OC(=O)[C@H](C)[C@@H](O[C@H]2C[C@@](C)(OC)[C@@H](O)[C@H](C)O2)[C@H](C)[C@@H](O[C@@H]2O[C@H](C)C[C@H](N(C)C)[C@H]2O)[C@](C)(O)C[C@@H](C)[C@@H]2N[C@@H](COCCOC)O[C@H]([C@H]2C)[C@]1(C)O | 0.469 |
| CC(C)NC(=O)Nc1ccc2c(c1)C(=O)N([C@H](C)CO)C[C@H](C)[C@@H](CN(C)C(=O)C1CCCCC1)OCCCC[C@@H](C)O2 | 0.984 |
| COc1ccc(CN(C)C[C@H]2OCCCC[C@H](C)Oc3ccc(NC(=O)Nc4ccc(OC)cc4)cc3C(=O)N([C@@H](C)CO)C[C@H]2C)cc1 | 0.901 |
| C[C@H](CO)N1C[C@H](C)[C@@H](CN(C)Cc2ccc(Oc3ccccc3)cc2)Oc2c(NC(=O)Nc3ccc(C(F)(F)F)cc3)cccc2C1=O | 0.795 |
| C[C@@H]1CN([C@H](C)CO)C(=O)CCCn2cc(nn2)CO[C@H]1CN(C)C(=O)C1CC1 | 1.02 |
| Oc1c(Cl)cc(Cl)c(Cl)c1Cc1c(O)c(Cl)cc(Cl)c1Cl | 0.0546 (active) |
| Cc1noc(C)c1NC(=O)N(C)C[C@H]1OCCCC[C@@H](C)Oc2ccc(NC(=O)C3CCCCC3)cc2C(=O)N([C@@H](C)CO)C[C@H]1C | 0.976 |
| C[C@@H]1CN([C@H](C)CO)C(=O)c2cc(NC(=O)C3CC3)ccc2O[C@@H]1CN(C)S(=O)(=O)c1ccccc1 | 0.987 |
| COC1C=COC2(C)Oc3c(C)c(O)c4c(O)c(c(C=NN5CCN(C6CCCC6)CC5)c(O)c4c3C2=O)NC(=O)C(C)=CC=CC(C)C(O)C(C)C(O)C(C)C(OC(C)=O)C1C (stereo not given) | 0.0719 (active) |
| Cc1noc(C)c1S(=O)(=O)Nc1cccc2c1O[C@H](CN(C)S(=O)(=O)c1cccs1)[C@H](C)CN([C@@H](C)CO)C2=O | 1 |
| CCC(=O)O[C@H]1[C@H](O[C@@H]2[C@@H](C)[C@H](O[C@H]3C[C@@](C)(OC)[C@@H](O)[C@H](C)O3)[C@@H](C)C(=O)O[C@H](CC)[C@@](C)(O)[C@H](O)[C@@H](C)C(=O)[C@H](C)C[C@@]2(C)O)O[C@H](C)C[C@@H]1N(C)C | 0.947 |
| CC[C@H](C)[C@H](N)C1=N[C@H](C(=O)N[C@@H](CC(C)C)C(=O)N[C@@H]2CCC(=O)[O][Zn][O]C(=O)C[C@H]3NC(=O)[C@H](Cc4c[nH]cn4)NC(=O)[C@@H](Cc4ccccc4)NC(=O)[C@H]([C@@H](C)CC)NC(=O)[C@@H](CCCN)NC(=O)[C@H](CCCCNC(=O)[C@H](CC(N)=O)NC3=O)NC(=O)[C@H]([C@@H](C)CC)NC2=O)CS1 | 0.696 |
| NCCn1cccn1 | 1.01 |
| Cc1cc(C)c(NC(=O)[C@@H](N)Cc2ccccc2)c(Cl)c1 | 1.02 |
| O=C1OCCN1N=Cc1ccc([N+](=O)[O-])o1 | 0.0457 (active) |
| CCCC#Cc1ccc2c(c1)O[C@@H](CN(C)C(=O)c1cnccn1)[C@@H](C)CN([C@H](C)CO)S2(=O)=O | 0.971 |
| Cc1nc(CN)c(C)o1 | 0.995 |
| C[C@@H]1CCCCO[C@H](CN(C)Cc2ccncc2)[C@H](C)CN([C@H](C)CO)C(=O)c2cc(NC(=O)Nc3ccccc3)ccc2O1 | 0.834 |
| C[C@H]1CCCCO[C@H](CN(C)Cc2ccccc2)[C@@H](C)CN([C@@H](C)CO)C(=O)c2cc(NC(=O)Nc3cccc4ccccc34)ccc2O1 | 0.996 |
| CN(c1ccc(N)cc1[N+](=O)[O-])S(C)(=O)=O | 1.02 |
| Cc1cc(=O)c(C(=O)N[C@@H](C(=O)N[C@@H]2C(=O)N3C(C(=O)O)=C(CSc4nnnn4C)CS[C@H]23)c2ccc(O)cc2)c[nH]1 | 0.0389 (active) |
| CC(=O)OCC1=C(C(=O)O)N2C(=O)[C@@H](NC(=O)CSc3ccncc3)[C@H]2SC1 | 1.05 |
| C[C@H](NC(=O)C[C@@H]1C=C[C@H](NC(=O)CN2CCOCC2)[C@H](CO)O1)c1ccccc1 | 1.02 |

| Compound | relative growth |
| --- | --- |
| CN(C)C1C(O)=C(C(N)=O)C(=O)C2(O)C(O)=C3C(=O)c4c(O)cccc4C(C)(O)C3C(O)C12.Cl (stereo not given) | 0.0578 (active) |
| COc1ccc2c(c1OCc1ccccc1)C[C@@H](C(=O)O)N(C(=O)C(c1ccccc1)c1ccccc1)C2 | 1.02 |
| O=C1CN(/N=C/c2ccc([N+](=O)[O-])o2)C(=O)N1 | 0.031 (active) |
| C[C@@H]1CN([C@H](C)CO)C(=O)c2cccc(NS(=O)(=O)c3ccc(Cl)cc3)c2O[C@H]1CN(C)C(=O)Nc1cccc2ccccc12 | 1.02 |
| C[C@H]1CN([C@@H](C)CO)C(=O)Cc2cc(NC(=O)C3CCCCC3)ccc2O[C@@H]1CN(C)S(C)(=O)=O | 0.992 |
| C/C=C/c1ccc2c(c1)O[C@@H](CN(C)Cc1ccc(C(=O)O)cc1)[C@@H](C)CN([C@@H](C)CO)S2(=O)=O | 1.02 |
| Cc1ccc(S(=O)(=O)Nc2ccc3c(c2)C(=O)N([C@@H](C)CO)C[C@@H](C)[C@H](CN(C)C(=O)Cc2ccccc2)OCCCC[C@@H](C)O3)cc1 | 1.01 |
| C[C@@H]1CCCCO[C@@H](CN(C)C(=O)NC2CCCCC2)[C@@H](C)CN([C@H](C)CO)C(=O)c2cc(NC(=O)C3CCCCC3)ccc2O1 | 1.02 |
| C[C@@H]1CN([C@H](C)CO)C(=O)c2cccc(NS(=O)(=O)c3ccc(F)cc3)c2O[C@@H]1CN(C)S(=O)(=O)c1cn(C)cn1 | 0.99 |
| C[C@@H]1CCCCO[C@@H](CN(C)C(=O)CCC(F)(F)F)[C@H](C)CN([C@H](C)CO)C(=O)c2cc(NS(=O)(=O)c3ccccc3)ccc2O1 | 0.994 |
| C[C@@H]1CN([C@H](C)CO)C(=O)Cc2cc(NC(=O)C3CCCCC3)ccc2O[C@H]1CN(C)Cc1ccc(C(=O)Nc2ccccc2N)cc1 | 0.979 |
| Cc1noc(C)c1S(=O)(=O)Nc1ccc2c(c1)C(=O)N([C@H](C)CO)C[C@@H](C)[C@H](CN(C)C(=O)NC1CCCCC1)O2 | 1.01 |
| CN1CCN(C(=O)C[C@@H]2CC[C@H]3[C@@H](COC[C@@H](O)CN3Cc3ccc4c(c3)OCO4)O2)CC1 | 0.988 |
| CCc1c(C)[nH]c(=S)c(C#N)c1C | 1.01 |
| C[C@@H]1CN([C@H](C)CO)C(=O)c2cccc(NC(=O)C3CCOCC3)c2O[C@H]1CN(C)Cc1ccc(-c2ccccc2)cc1 | 1 |
| COc1ccc(C2=C(N)C(=O)NC2=O)cc1OC | 0.93 |
| C[C@@H]1CN([C@H](C)CO)C(=O)c2cccc(NC(=O)C3CC3)c2O[C@@H]1CN(C)S(=O)(=O)c1ccccc1 | 1.01 |
| COCCCNC(=O)[C@@H]1c2ccccc2C(=O)N(Cc2cc(C(F)(F)F)cc(C(F)(F)F)c2)[C@H]1c1ccc(CO)cc1 | 0.859 |
| C[C@@H]1CN([C@H](C)CO)C(=O)c2cc(NC(=O)Nc3ccc(C(F)(F)F)cc3)ccc2O[C@@H]1CN(C)Cc1ccc(-c2ccccc2)cc1 | 0.996 |
| Nc1c2c(nc3ccccc13)CCCC2 | 0.985 |
| COC1C=COC2(C)Oc3c(C)c(O)c4c(O)c(c5c(nc6cc(C)ccn65)c4c3C2=O)NC(=O)C(C)=CC=CC(C)C(O)C(C)C(O)C(C)C(OC(C)=O)C1C (stereo not given) | 0.0499 (active) |
| Nc1cc[nH]c(=O)n1 | 0.997 |
| N[C@@H](C(=O)N[C@@H]1C(=O)N2C(C(=O)O)=C(Cl)CS[C@H]12)c1ccccc1 | 0.0303 (active) |
| CC(C)NC(=O)Nc1cccc2c1O[C@H](CN(C)Cc1ccc(-c3ccccc3)cc1)[C@@H](C)CN([C@@H](C)CO)C2=O | 0.997 |

| Compound | relative growth |
| --- | --- |
| O=C(Cn1nnc2ccccc2c1=O)Nc1nnc[nH]1 | 0.982 |
| CC(C)CC#Cc1ccc2c(c1)O[C@H](CN(C)C(=O)NC1CCCC1)[C@H](C)CN([C@@H](C)CO)S2(=O)=O | 0.997 |
| Cc1noc(C)c1NC(=O)Nc1ccc2c(c1)CC(=O)N([C@@H](C)CO)C[C@H](C)[C@H](CN(C)S(=O)(=O)c1ccccc1)O2 | 0.971 |
| COc1ccc(CN(C)C[C@@H]2Oc3c(NC(=O)c4cc(C)nn4C)cccc3C(=O)N([C@@H](C)CO)C[C@H]2C)cc1 | 0.957 |
| O=C(C[C@@H]1CC[C@H]2[C@@H](COC[C@H](O)CN2C(=O)c2ccccc2F)O1)N1CCN(c2ccccc2)CC1 | 0.976 |
| O=c1[nH]c(=O)n([C@@H]2C[C@@H](O)[C@@H](CO)O2)cc1F | 0.0303 (active) |
| COc1ccc(S(=O)(=O)Nc2ccc3c(c2)CC(=O)N([C@H](C)CO)C[C@H](C)[C@H](CN(C)C(=O)Nc2c(C)noc2C)O3)cc1 | 1.02 |
| Nc1ccccc1OCc1ccccc1 | 0.955 |
| CN[C@@H]1[C@H](O[C@H]2[C@H](O[C@@H]3[C@@H](O)[C@H](O)[C@@H](NC(=N)N)[C@H](O)[C@H]3NC(=N)N)O[C@@H](C)[C@]2(O)CO)O[C@@H](CO)[C@H](O)[C@H]1O.CN[C@@H]1[C@H](O[C@H]2[C@H](O[C@@H]3[C@@H](O)[C@H](O)[C@@H](NC(=N)N)[C@H](O)[C@H]3NC(=N)N)O[C@@H](C)[C@]2(O)CO)O[C@@H](CO)[C@H](O)[C@H]1O | 0.11 (active) |
| Cc1c(-c2ccccc2)n(C[C@@H](O)CN)c2ccccc12 | 0.892 |
| Cc1noc(C)c1S(=O)(=O)N(C)C[C@@H]1OCCCC[C@H](C)Oc2ccc(NC(=O)Nc3ccc(F)cc3)cc2C(=O)N([C@H](C)CO)C[C@@H]1C | 1 |
| CS(=O)(=O)c1cc(F)ccc1N | 0.965 |
| Nc1ncn([C@@H]2O[C@H](CO)[C@@H](O)[C@H]2O)c(=O)n1 | 0.458 |
| O=C(O)c1cn(C2CC2)c2cc(N3CCNCC3)c(F)cc2c1=O | 0.0478 (active) |
| COC1=C(N)C(=O)c2nc(-c3nc(C(=O)O)c(C)c(-c4ccc(OC)c(OC)c4O)c3N)ccc2C1=O | 0.038 (active) |
| NC[C@H]1O[C@H](O[C@H]2[C@@H](O[C@@H]3O[C@H](CO)[C@@H](O)[C@H]3O)[C@@H](O)[C@H](N)C[C@@H]2N)[C@H](N)[C@@H](O)[C@@H]1O | 0.981 |
| COc1ccc(S(=O)(=O)Nc2ccc3c(c2)C(=O)N([C@@H](C)CO)C[C@@H](C)[C@H](CN(C)Cc2ccc(C(=O)O)cc2)OCCCC[C@@H](C)O3)cc1 | 0.984 |
| C[C@@H]1CN([C@H](C)CO)C(=O)Cc2cc(NC(=O)CCCCCC(=O)Nc3ccccc3N)ccc2O[C@H]1CN(C)C(=O)Nc1cccc2ccccc12 | 0.963 |
| Cc1ccc(S(=O)(=O)N(C)C[C@H]2Oc3ccc(NS(=O)(=O)c4ccccc4)cc3CC(=O)N([C@@H](C)CO)C[C@H]2C)cc1 | 0.993 |
| CCCN(C)C[C@@H]1OCCCC[C@@H](C)Oc2ccc(NC(=O)Nc3ccc4c(c3)OCO4)cc2C(=O)N([C@H](C)CO)C[C@H]1C | 1.03 |
| CCCN1C[C@H](C)[C@@H](O)[C@](C)(O)[C@@H](CC)OC(=O)[C@H](C)[C@@H](O[C@H]2C[C@@](C)(OC)[C@@H](O)[C@H](C)O2)[C@H](C)[C@@H](O[C@@H]2O[C@H](C)C[C@H](N(C)C)[C@H]2O)[C@](C)(O)C[C@H]1C | 0.116 (active) |
| CN(C)CC(=O)N[C@@H]1C=C[C@H](CC(=O)O)O[C@H]1CO | 0.997 |
